# TTR transcr act: TTR transcription activators in neuroblastoma reporter cells, primary screen, cell-based, luminescence, SH-SY5Y, TTR promoter Gaussia luciferase | 100% = recombinant luciferase protein wells | activation, % at 16.7 µM | 1.3% of 92,000 active | AID 1117267, 2014;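 active = activation above the mean of all tested compounds plus 3 SD, cut at about 9.5% in these data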;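 note: cells exposed to compounds for one day before reading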
# HuH7 TTR inh: TTR promoter reporter inhibitors in hepatoma cells, counter-screen for TTR transcription activator project, cell-based, luminescence, HuH7 hepatoma; 4% of 1,100 active; AID 1117279, 2014; HuH7 TTR promoter-Gaussia luciferase reporter; shares compounds with TTR transcr act; inhibition, % at 16.7 µM;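 active = average inhibition above the solvent-only control wells' mean plus 3 SD, cut at about 15% in these data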;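 note: inhibitors lower well luminescence so higher value means more inhibition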
# TTR act confirm: TTR transcription activators, retest, confirmation, cell-based, luminescence, SH-SY5Y, triplicate | 1,100 tested, under 10 active | AID 1117280, 2014 | shares compounds with TTR transcr act | activation, % at 16.7 µM | SHSY5Y TTR promoter Gaussia luciferase; 100% = purified Lucia enzyme wells, no cells;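 active = mean activation above a set limit taken from the earlier primary screen, cut at about 11% in these data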
# Hits are given with their value; n = inactive. The sample as a whole holds a higher share of hits than the screen did.
SMILES,TTR transcr act,others
C#Cc1ccc([C@H]2C=C(C(=O)NC3CC3)O[C@@H](OCC)[C@@H]2CCCO)cc1,n,
CC(C)CCNS(=O)(=O)c1cc2c3c(c1)CCN3C(=O)CC2,n,
O=c1[nH]c2cc([N+](=O)[O-])ccc2c2cc(Br)ccc12,n,
Cc1cc(Br)c(NC(=O)CCNC(=O)OCc2ccccc2)cc1C,n,
O=c1c2cc3cc(Cl)ccc3nc2ncn1Cc1ccc(Oc2ccccc2)cc1,n,
Cc1ccccc1C1CCC2(CCC(=O)N2CC[C@@H](O)c2ccccc2)CC1 (stereo not given in full),n,
CC1CC1C(=O)OCC(=O)Nc1cccc([N+](=O)[O-])c1 (stereo not given),12,HuH7 TTR inh=n;TTR act confirm=n
Cc1ccc(-n2c(=O)c3c4c(sc3n3c(=S)[nH]nc23)CCC4)cc1,15,HuH7 TTR inh=n;TTR act confirm=n
COc1ccc(CN2C(=O)c3ccccc3C2=O)cc1C(=O)N(C)CC(=O)Nc1ccc(F)cc1,n,
COc1ccc(-n2c(=S)[nH]c(=O)c3cccnc32)cc1,n,
Cc1cc(OCc2cc3c(cc2Cl)OCO3)c2c(C)cc(=O)oc2c1,11,HuH7 TTR inh=n;TTR act confirm=n
O=C(NCCN1CCOCC1)/C(=C\c1ccc(Br)cc1)NC(=O)c1cccs1,n,
COC(=O)[C@]12CCCCC=C1N(Cc1ccc(OC)cc1)C(=O)[C@@H]2CC(=O)NCC1CCCCC1,n,
COc1cc(CN2CCC(C(=O)NC3CCCC3)CC2)cc(OC)c1O,n,
COC(=O)[C@@]1(Cc2ccccc2)[C@H]2C(=O)N(Cc3ccccc3)C(=O)[C@H]2[C@H]2CN=C(SC)N21,n,
CN(C)CCNCc1ccccc1OC1CCCC1,21.0,HuH7 TTR inh=n;TTR act confirm=n
Cc1ccc2nc(SCC(=O)N3CCCC3)[nH]c2c1,n,
COc1ccc([C@H]2C[C@H](O)[C@@H](n3cc(-c4ccc(F)cc4)nn3)CN2CC2CCCCC2)cc1,n,
CC1CCc2sc3nc(NCc4ccco4)n4ncnc4c3c2C1 (stereo not given),n,
CC(C)(O)C(O)COc1c2ccoc2cc2oc(=O)ccc12 (stereo not given),n,
CCCC(=O)N1CCC1(C)C(=O)Nc1cccc(OC(C)C)c1 (stereo not given),n,
Cc1cccc(C(=O)NNC(=O)c2ccccc2C)c1,n,
CC(C)C[C@@H](CSc1ccccc1)N1CCN(CC(C)C)CCC1=O,n,
CCN(CC)S(=O)(=O)c1cc(NS(=O)(=O)c2cccc(C(=O)O)c2)ccc1C,11.3,HuH7 TTR inh=n;TTR act confirm=n
Cc1ccc(C(=O)O/N=C(\c2ccccc2)c2cccnc2)cc1,n,
SMILES,TTR transcr act,others
O=C(NCCCNC(=O)c1cccs1)c1cccs1,n,
CCn1c(CCNC(=O)c2ccccc2Cl)n[nH]c1=S,22,HuH7 TTR inh=n;TTR act confirm=n
CCSc1c([N+](=O)[O-])c(=O)n(-c2ccccc2)c2ccccc12,n,
S=c1[nH]nc(-c2cc(-c3ccccc3)n[nH]2)n1/N=C/C=C/c1ccccc1,n,
O=C(NC1CCCCN(Cc2ccc(Cl)cc2)C1=O)c1ccc(F)cc1 (stereo not given),n,
CC1CCN(c2c(NCC3CCC(C(=O)NCc4ccccc4)CC3)c(=O)c2=O)CC1 (stereo not given),n,
CCCCNC(=O)C[C@H]1C[C@@]2(C(=O)OC)C(=C[C@H](C3CCCC3)O[C@@H]2C)N(Cc2ccc(Cl)cc2Cl)C1=O,n,
CCN(CC)C(=O)C1=C(C)N(CCC2=CCCCC2)C(=O)C(CC(=O)NCCc2ccccn2)C1 (stereo not given),24,HuH7 TTR inh=n;TTR act confirm=n
COC(=O)[C@@]12CCCCN1[C@H](c1ccc(-c3ccc(C(C)=O)cc3)cc1)[C@H]1C(=O)N(C)C(=O)[C@H]12,n,
CCOC(=O)/C=C/C(=O)Nc1ccc(S(=O)(=O)Nc2cc(OC)nc(OC)n2)cc1,n,
COc1ccccc1CNC(=O)C[C@@H]1C[C@H]2c3cc(NC(=O)c4ccc5c(c4)OCO5)ccc3O[C@H]2[C@@H](CO)O1,n,
C/C=C\C=C/C(=O)Nc1cccc(C2=NOC3(C2)C[C@H](C(N)=O)N(C(=O)CC)C3)c1 (stereo not given in full),n,
CC(=O)NC1(c2ccccc2)CCN(C(=O)N2CCOCC2)CC1,n,
CC(C)(O)CC[C@@H](O)[C@](C)(O)C1CC[C@@]2(O)C3=CC(=O)[C@]4(O)C[C@@H](O)[C@@H](O)C[C@]4(C)C3CC[C@]12C (stereo not given in full),n,
CCCSc1ncnc2[nH]ncc12,12.8,HuH7 TTR inh=n;TTR act confirm=n
Cc1cc(C(=O)NCCCN2CCOCC2)n(-c2ccccc2)n1,17.5,HuH7 TTR inh=n;TTR act confirm=n
C[C@H]1[C@@H](N)CC[C@@]23CCCN2C(=O)CCC[C@@H]13,n,
CC(C)CN1CN2CCc3ccccc3C2CS1(=O)=O (stereo not given),n,
Cc1ccc(NS(=O)(=O)c2ccc(C(=O)NCCN3CCOCC3)cc2)cc1,15,HuH7 TTR inh=n;TTR act confirm=n
CC(C)[C@H]1/C(=C/C2CC2)N2C(=O)C[C@H](c3ccccc3)N=C2N1C,n,
Nc1nnc(SCc2c(F)cccc2Cl)s1,n,
COc1ccc(Cl)cc1C(=O)NNC(=O)COC(=O)c1cccs1,10,HuH7 TTR inh=n;TTR act confirm=n
Cc1ccc(CN2CCCCC(NC(=O)Cc3cccs3)C2=O)cc1 (stereo not given),n,
Cc1ccc(C(=O)O/N=C2\CCCc3ccccc32)cc1,23,HuH7 TTR inh=n;TTR act confirm=n
COC(=O)C[C@@H]1C=C[C@@H](NC(=O)CN(C)C)[C@@H](CO)O1,n,
SMILES,TTR transcr act,others
O=C(CN(Cc1ccc(Br)cc1)S(=O)(=O)c1ccccc1)NCc1ccccn1,21.9,HuH7 TTR inh=n;TTR act confirm=n
Cc1ccccc1C1CCC2(CC1)CCN(CC[C@@H](O)c1ccccc1)C2=O (stereo not given in full),n,
S=c1[nH]nc(-c2cc(-c3ccccc3)n[nH]2)n1/N=C/c1cccs1,n,
COc1ccc(CNC(=O)CN(Cc2ccc(Cl)cc2)S(=O)(=O)c2ccccc2)cc1,n,
COP(N)(=O)C(CC(C)C)NC(=O)OCc1ccccc1 (stereo not given),n,
O=[N+]([O-])c1cccc(S(=O)(=O)NC2CC3CCC2C3)c1 (stereo not given),n,
CCN(CC)C(=O)C1=C(C)N(Cc2ccc(C(C)(C)C)cc2)C(=O)C(CC(=O)NCCN2CCOCC2)C1 (stereo not given),n,
Cc1ccc(N2CC(C)Cn3c2nc2c3c(=O)n(CC(=O)OCc3ccccc3)c(=O)n2C)cc1C (stereo not given),n,
CN1C(=O)[C@@](O)(c2cccn2C)c2cc(Cl)ccc21,n,
C[C@H]1[C@@H](NC(=O)C2CCC2)CC[C@@]23CCCN2C(=O)CCC[C@@H]13,n,
O=C1SCCC1NC(=O)C(c1ccccc1)c1ccccc1 (stereo not given),18,HuH7 TTR inh=n;TTR act confirm=n
CCS(=O)(=O)N1Cc2ccccc2CC1C(=O)Nc1ncc(C)s1 (stereo not given),n,
Cc1c(C2(O)CCCCC2)[nH]c2cc(C(F)(F)F)ccc12,n,
CC(C)n1nnnc1C1(C)CCSCC(=O)N1Cc1cccc(C(F)(F)F)c1 (stereo not given),n,
CC(C)(c1ccccc1)c1ccc(OCCn2cnc3ccccc3c2=O)cc1,n,
COc1cccc(C(=O)NOCc2ccccc2)c1OC,n,
CCOC(=O)C(Cc1ccccc1)NC(=O)CNC(=O)CNC(=O)OCc1ccccc1 (stereo not given),n,
Cc1ccc(-c2nc3ncccn3c2NC(=O)Nc2ccc(OC(F)(F)F)cc2)cc1,n,
COc1cc(CN2CCN(C(=O)CC(C)C)CC2)c([N+](=O)[O-])cc1OC,n,

# Source: PubChem (The Scripps Research Institute Molecular Screening Center)
